# Assay results as given in article PMC11006913.
# Substitutions are numbered along the chain they refer to.
# Key:
# Assay in all cases: PBM; 200 nM protein, PBS
# Details in all cases: dsDNA, one strand shown
# VENTX [1] = target: T1, VENTX (Homo sapiens, UniProt O95231 78-163, R121Q)
# T1 sequence: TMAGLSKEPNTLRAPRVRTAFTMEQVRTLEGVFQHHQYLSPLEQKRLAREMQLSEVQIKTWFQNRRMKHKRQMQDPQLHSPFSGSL
# VENTX [2] = target: T2, VENTX (Homo sapiens, UniProt O95231 78-163)
# T2 sequence: T1 sequence with Q44R
# VENTX [3] = target: T3, VENTX (Homo sapiens, UniProt O95231 78-163, Y115F)
# T3 sequence: T1 sequence with Y38F, Q44R
# HOXA7 [4] = target: HOXA7 (Homo sapiens, UniProt P31268 116-202)
# Sequence of HOXA7 (Homo sapiens, UniProt P31268 116-202) (P31268 116-202): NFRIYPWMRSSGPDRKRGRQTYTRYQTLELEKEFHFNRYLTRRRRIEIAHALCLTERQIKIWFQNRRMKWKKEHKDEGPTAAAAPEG
# HOXB6 [5] = target: HOXB6 (Homo sapiens, UniProt P17509 132-218, K202E)
# Sequence of HOXB6 (Homo sapiens, UniProt P17509 132-218, K202E) (P17509 132-218 K202E): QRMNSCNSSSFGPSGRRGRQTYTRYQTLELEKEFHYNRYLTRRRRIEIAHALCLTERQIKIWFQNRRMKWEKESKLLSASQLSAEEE
# HOXA7 [6] = target: HOXA7 (Homo sapiens, UniProt P31268 116-202, W177C)
# Sequence of HOXA7 (Homo sapiens, UniProt P31268 116-202, W177C) (P31268 116-202 W177C): as the sequence (P31268 116-202) above, with W62C counted along it
# HOXB6 [7] = target: HOXB6 (Homo sapiens, UniProt P17509 132-218)
# Sequence of HOXB6 (Homo sapiens, UniProt P17509 132-218) (P17509 132-218): as the sequence (P17509 132-218 K202E) above, with E71K counted along it
# VAX1 [8] = target: VAX1 (Homo sapiens, UniProt Q5SQQ9 86-172)
# Sequence of VAX1 (Homo sapiens, UniProt Q5SQQ9 86-172) (Q5SQQ9 86-172): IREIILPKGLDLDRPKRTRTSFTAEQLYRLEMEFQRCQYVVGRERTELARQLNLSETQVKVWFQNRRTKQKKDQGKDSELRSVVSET
# VAX1 [9] = target: VAX1 (Homo sapiens, UniProt Q5SQQ9 86-172, T142I)
# Sequence of VAX1 (Homo sapiens, UniProt Q5SQQ9 86-172, T142I) (Q5SQQ9 86-172 T142I): as the sequence (Q5SQQ9 86-172) above, with T57I counted along it
# VAX1 [10] = target: VAX1 (Homo sapiens, UniProt Q5SQQ9 86-172, K157R)
# Sequence of VAX1 (Homo sapiens, UniProt Q5SQQ9 86-172, K157R) (Q5SQQ9 86-172 K157R): as the sequence (Q5SQQ9 86-172) above, with K72R counted along it
# ALX4 [11] = target: ALX4 (Homo sapiens, UniProt Q9H161 200-286)
# Sequence of ALX4 (Homo sapiens, UniProt Q9H161 200-286) (Q9H161 200-286): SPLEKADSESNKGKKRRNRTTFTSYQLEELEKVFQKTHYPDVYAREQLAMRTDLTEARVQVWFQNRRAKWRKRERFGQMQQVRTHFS
# ALX4 [12] = target: ALX4 (Homo sapiens, UniProt Q9H161 200-286, Q225E)
# Sequence of ALX4 (Homo sapiens, UniProt Q9H161 200-286, Q225E) (Q9H161 200-286 Q225E): as the sequence (Q9H161 200-286) above, with Q26E counted along it
# HOXC10 [13] = target: HOXC10 (Homo sapiens, UniProt Q9NYD6 254-340)
# Sequence of HOXC10 (Homo sapiens, UniProt Q9NYD6 254-340) (Q9NYD6 254-340): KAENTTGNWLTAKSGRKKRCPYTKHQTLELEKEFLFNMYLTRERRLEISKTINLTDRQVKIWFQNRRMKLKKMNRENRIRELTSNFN
# ALX1 [14] = target: ALX1 (Homo sapiens, UniProt Q15699 118-204, L144V)
# Sequence of ALX1 (Homo sapiens, UniProt Q15699 118-204, L144V) (Q15699 118-204 L144V): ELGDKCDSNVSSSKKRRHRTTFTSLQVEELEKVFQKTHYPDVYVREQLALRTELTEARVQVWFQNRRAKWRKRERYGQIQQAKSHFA
# ALX3 [15] = target: ALX3 (Homo sapiens, UniProt O95076 139-225, N203Q)
# Sequence of ALX3 (Homo sapiens, UniProt O95076 139-225, N203Q) (O95076 139-225 N203Q): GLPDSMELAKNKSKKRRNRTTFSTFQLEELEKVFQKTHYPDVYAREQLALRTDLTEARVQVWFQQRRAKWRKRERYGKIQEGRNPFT
# ALX1 [16] = target: ALX1 (Homo sapiens, UniProt Q15699 118-204, L144R)
# Sequence of ALX1 (Homo sapiens, UniProt Q15699 118-204, L144R) (Q15699 118-204 L144R): as the sequence (Q15699 118-204 L144V) above, with V27R counted along it
# HOXC10 [17] = target: HOXC10 (Homo sapiens, UniProt Q9NYD6 254-340, K271E)
# Sequence of HOXC10 (Homo sapiens, UniProt Q9NYD6 254-340, K271E) (Q9NYD6 254-340 K271E): as the sequence (Q9NYD6 254-340) above, with K18E counted along it
# ALX3 [18] = target: ALX3 (Homo sapiens, UniProt O95076 139-225)
# Sequence of ALX3 (Homo sapiens, UniProt O95076 139-225) (O95076 139-225): as the sequence (O95076 139-225 N203Q) above, with Q65N counted along it
# ALX3 [19] = target: ALX3 (Homo sapiens, UniProt O95076 139-225, L168Q)
# Sequence of ALX3 (Homo sapiens, UniProt O95076 139-225, L168Q) (O95076 139-225 L168Q): as the sequence (O95076 139-225 N203Q) above, with L30Q, Q65N counted along it
# ALX3 [20] = target: ALX3 (Homo sapiens, UniProt O95076 139-225, L168V)
# Sequence of ALX3 (Homo sapiens, UniProt O95076 139-225, L168V) (O95076 139-225 L168V): as the sequence (O95076 139-225 N203Q) above, with L30V, Q65N counted along it
# ALX1 [21] = target: ALX1 (Homo sapiens, UniProt Q15699 118-204)
# Sequence of ALX1 (Homo sapiens, UniProt Q15699 118-204) (Q15699 118-204): as the sequence (Q15699 118-204 L144V) above, with V27L counted along it
# ALX3 [22] = target: ALX3 (Homo sapiens, UniProt O95076 139-225, N203S)
# Sequence of ALX3 (Homo sapiens, UniProt O95076 139-225, N203S) (O95076 139-225 N203S): as the sequence (O95076 139-225 N203Q) above, with Q65S counted along it
sequence,measurement,setting,value
CCAAGGGC,binding signal,VENTX [1],"8.09 upbm affinity estimate (log intensity, higher = more binding, comparable within an allelic series)"
same,binding signal,VENTX [2],"8.33 upbm affinity estimate (log intensity, higher = more binding, comparable within an allelic series)"
same,binding signal,VENTX [3],"8.21 upbm affinity estimate (log intensity, higher = more binding, comparable within an allelic series)"
ACCCATTA,binding signal,VENTX [1],"12.1 upbm affinity estimate (log intensity, higher = more binding, comparable within an allelic series)"
same,binding signal,VENTX [2],"12.9 upbm affinity estimate (log intensity, higher = more binding, comparable within an allelic series)"
same,binding signal,HOXA7 [4],"11.2 upbm affinity estimate (log intensity, higher = more binding, comparable within an allelic series)"
same,binding signal,VENTX [3],"11.7 upbm affinity estimate (log intensity, higher = more binding, comparable within an allelic series)"
same,binding signal,HOXB6 [5],"9.84 upbm affinity estimate (log intensity, higher = more binding, comparable within an allelic series)"
same,binding signal,HOXA7 [6],"8.76 upbm affinity estimate (log intensity, higher = more binding, comparable within an allelic series)"
same,binding signal,HOXB6 [7],"11.8 upbm affinity estimate (log intensity, higher = more binding, comparable within an allelic series)"
CAGGGCCC,binding signal,VENTX [1],"8.07 upbm affinity estimate (log intensity, higher = more binding, comparable within an allelic series)"
same,binding signal,VENTX [2],"8.08 upbm affinity estimate (log intensity, higher = more binding, comparable within an allelic series)"
same,binding signal,HOXA7 [4],"8.32 upbm affinity estimate (log intensity, higher = more binding, comparable within an allelic series)"
same,binding signal,VENTX [3],"7.87 upbm affinity estimate (log intensity, higher = more binding, comparable within an allelic series)"
same,binding signal,VAX1 [8],"7.03 upbm affinity estimate (log intensity, higher = more binding, comparable within an allelic series)"
same,binding signal,VAX1 [9],"7.1 upbm affinity estimate (log intensity, higher = more binding, comparable within an allelic series)"
same,binding signal,HOXA7 [6],"8.37 upbm affinity estimate (log intensity, higher = more binding, comparable within an allelic series)"
same,binding signal,VAX1 [10],"6.99 upbm affinity estimate (log intensity, higher = more binding, comparable within an allelic series)"
CGTCGACG,binding signal,VENTX [1],"7.98 upbm affinity estimate (log intensity, higher = more binding, comparable within an allelic series)"
same,binding signal,VENTX [2],"7.91 upbm affinity estimate (log intensity, higher = more binding, comparable within an allelic series)"
same,binding signal,ALX4 [11],"7.89 upbm affinity estimate (log intensity, higher = more binding, comparable within an allelic series)"
same,binding signal,VENTX [3],"8.1 upbm affinity estimate (log intensity, higher = more binding, comparable within an allelic series)"
same,binding signal,ALX4 [12],"7.93 upbm affinity estimate (log intensity, higher = more binding, comparable within an allelic series)"
CTGGCGCA,binding signal,VENTX [1],"8.11 upbm affinity estimate (log intensity, higher = more binding, comparable within an allelic series)"
same,binding signal,VENTX [2],"8.09 upbm affinity estimate (log intensity, higher = more binding, comparable within an allelic series)"
same,binding signal,HOXC10 [13],"9.99 upbm affinity estimate (log intensity, higher = more binding, comparable within an allelic series)"
same,binding signal,VENTX [3],"8.2 upbm affinity estimate (log intensity, higher = more binding, comparable within an allelic series)"
same,binding signal,ALX1 [14],"6.29 upbm affinity estimate (log intensity, higher = more binding, comparable within an allelic series)"
same,binding signal,ALX3 [15],"7.76 upbm affinity estimate (log intensity, higher = more binding, comparable within an allelic series)"
same,binding signal,ALX1 [16],"6.21 upbm affinity estimate (log intensity, higher = more binding, comparable within an allelic series)"
same,binding signal,HOXC10 [17],"10 upbm affinity estimate (log intensity, higher = more binding, comparable within an allelic series)"
same,binding signal,ALX3 [18],"7.58 upbm affinity estimate (log intensity, higher = more binding, comparable within an allelic series)"
same,binding signal,ALX3 [19],"7.71 upbm affinity estimate (log intensity, higher = more binding, comparable within an allelic series)"
same,binding signal,ALX3 [20],"7.74 upbm affinity estimate (log intensity, higher = more binding, comparable within an allelic series)"
same,binding signal,ALX1 [21],"6.24 upbm affinity estimate (log intensity, higher = more binding, comparable within an allelic series)"
same,binding signal,ALX3 [22],"7.82 upbm affinity estimate (log intensity, higher = more binding, comparable within an allelic series)"
GAGTTCCC,binding signal,VENTX [1],"8.1 upbm affinity estimate (log intensity, higher = more binding, comparable within an allelic series)"
same,binding signal,VENTX [2],"8.23 upbm affinity estimate (log intensity, higher = more binding, comparable within an allelic series)"
same,binding signal,HOXC10 [13],"9.93 upbm affinity estimate (log intensity, higher = more binding, comparable within an allelic series)"
same,binding signal,VENTX [3],"8.22 upbm affinity estimate (log intensity, higher = more binding, comparable within an allelic series)"
same,binding signal,HOXC10 [17],"10 upbm affinity estimate (log intensity, higher = more binding, comparable within an allelic series)"
CCAAATTA,binding signal,VENTX [1],"10.8 upbm affinity estimate (log intensity, higher = more binding, comparable within an allelic series)"
same,binding signal,VENTX [2],"11.4 upbm affinity estimate (log intensity, higher = more binding, comparable within an allelic series)"
same,binding signal,VENTX [3],"10.8 upbm affinity estimate (log intensity, higher = more binding, comparable within an allelic series)"
AAATCTAC,binding signal,VENTX [1],"9.32 upbm affinity estimate (log intensity, higher = more binding, comparable within an allelic series)"
same,binding signal,VENTX [2],"9.65 upbm affinity estimate (log intensity, higher = more binding, comparable within an allelic series)"
AATAACAC,binding signal,VENTX [1],"9.57 upbm affinity estimate (log intensity, higher = more binding, comparable within an allelic series)"
same,binding signal,VENTX [2],"9.93 upbm affinity estimate (log intensity, higher = more binding, comparable within an allelic series)"
ACGTAATA,binding signal,VENTX [1],"10.2 upbm affinity estimate (log intensity, higher = more binding, comparable within an allelic series)"
same,binding signal,VENTX [2],"10.5 upbm affinity estimate (log intensity, higher = more binding, comparable within an allelic series)"
same,binding signal,VENTX [3],"10.1 upbm affinity estimate (log intensity, higher = more binding, comparable within an allelic series)"
